PubChem BioAssay (NCATS)
Inconclusive results are not listed. A call without a number means that no potency is given here. The source made the active and inactive calls. Calls follow the shape of the dose curve; as a rule, active = well fitted cell-killing curve with a large enough effect; inconclusive = small, poorly fitted or top-dose-only effect; inactive = no such curve, though single readings can be large or run the other way.

Test: Cell Viability - LYMP2-001 (AID 921); also: nearly all actives have a fitted effect of over 70% in size
Conditions: LYMP2-001 lymphoblastoid cell viability; series mostly up to 92.2 µM
Description: NIH Chemical Genomics Center [NCGC]
NIH Molecular Libraries Screening Centers Network [MLSCN]
National Institutes of Environmental Health Sciences [NIEHS]
National Toxicology Program [NTP]
We have developed a 1536-well cell-based assay for quantitative high throughput screening (qHTS) against a number of cell lines to determine in vitro cytotoxicity of small molecules. This particular assay uses a human lymphoblastoid cell line (LYMP2-001) purchased from Coriell Institute for Medical Research.
NCGC Assay Protocol Summary:
The CellTiter-Glo luminescent cell viability assay (Promega) is a homogeneous method to measure the number of viable cells in culture. The end point readout of this assay is based on quantitation of intracellular ATP, an indicator of metabolic activity, using the luciferase reaction. Luciferase catalyzes the oxidation of beetle Luciferin to oxyluciferin and light in the presence of ATP. The luminescent signal is proportional to amount of ATP present.
Using the CellTiter-Glo luminescent cell viability assay, the amount of cellular ATP was measured in the lymphoblastoid cell line with complete culture medium following compound treatment for 24 hours. The assay was performed in opaque white Kalypsys 1536-well plates. In the screen, tetraoctylammonium bromide was used as positive control. Library compounds were measured for their ability to cause acute toxicity in the cell line, as reflected by a decrease in intracellular ATP levels, in a concentration-dependent manner. […] AC50 values were determined from concentration-response data modeled with the standard Hill equation.
qHTS protocol for CellTiter Glo lymphoblastoid cellular assay
[Step] [Parameter] [Value] [Description]
1. Reagent; 5 uL; 2500 lymphoblastoid cells/well
2. Time; 5 hr; 37 C incubation
4. Controls; 23 nL; Tetraoctylammonium bromide 6.4pM to 92 uM
5. Time; 24 hr; 37 C incubation
6. Reagent; 5 uL; CellTiter Glo reagent
7. Time; 30 min; Room Temperature
8. Detection; Luminescence; Viewlux plate reader
Keywords: cell viability, cytotoxicity, lymphoblastoid cell line, luminescence, NTPHTS, NTPHTS_NCGC, NIEHS, DSSTox, MLSMR, MLSCN, NIH Roadmap, qHTS, NCGC
Potency is read from the fitted curve at half-maximal effect.

**Q.** With `O[C@@H]([C@H](O)[C@@H](O)CBr)[C@@H](O)CBr` as the compound, how does the Potency read?
**A.** The Potency was “inactive”.

**Q.** Which Potency does the source give for `c1ccc2scnc2c1` here?
**A.** Its Potency is “inactive”.

**Q.** For `CC1=C2[C@H](/C=C(\C)C(=O)O)CC[C@@H](C)[C@H]2CC1`, which Potency is on record?
**A.** The Potency was “inactive”.

**Q.** Which Potency does the source give for `O=NO` here?
**A.** Its Potency is “inactive”.

**Q.** Which Potency does the source give for `COc1cc(/C=C/c2ccccc2)oc(=O)c1` here?
**A.** Its Potency is “inactive”.

**Q.** Which Potency does the source give for `c1ccccc1` here?
**A.** Its Potency is “inactive”.

**Q.** With `C=C(C)C1CC=C(C)C(O)C1` (stereo not given) as the compound, how does the Potency read?
**A.** The Potency was “inactive”.

**Q.** Which Potency does the source give for `O=[N+]([O-])c1cccc(Cl)c1Cl` here?
**A.** Its Potency is “inactive”.

**Q.** With `O=C1CCc2ccccc2O1` as the compound, how does the Potency read?
**A.** Its Potency is “inactive”.

**Q.** With `CCC(O)OC(O)CC` (stereo not given) as the compound, how does the Potency read?
**A.** The Potency was “inactive”.

**Q.** For `c1ccc2c(c1)c1cccc3ccc4cccc2c4c31`, which Potency is on record?
**A.** The Potency was “inactive”.

**Q.** With `CC12CCC(CC1=O)C2(C)C` (stereo not given) as the compound, how does the Potency read?
**A.** Its Potency is “inactive”.

**Q.** Which Potency does the source give for `Cc1c(N=C=O)cccc1N=C=O` here?
**A.** The Potency was “inactive”.

**Q.** With `Cc1ccc(N)c([N+](=O)[O-])c1` as the compound, how does the Potency read?
**A.** Its Potency is “inactive”.

**Q.** With `CCCCOCCO` as the compound, how does the Potency read?
**A.** The Potency was “inactive”.

**Q.** With `Clc1cc(Cl)c(Cl)cc1Cl` as the compound, how does the Potency read?
**A.** Its Potency is “inactive”.

**Q.** For `CC(C)=CCCC(C)CCO` (stereo not given), which Potency is on record?
**A.** The Potency was “inactive”.

**Q.** With `CCCCCCCCCCCCCC(=O)O` as the compound, how does the Potency read?
**A.** The Potency was “inactive”.

**Q.** Which Potency does the source give for `C=CCc1ccc(OC)c(OC)c1` here?
**A.** Its Potency is “inactive”.

**Q.** For `C=CC(=O)OCCOCCOCCOCCOC(=O)C=C`, which Potency is on record?
**A.** Its Potency is 15.8 µM (active).

**Q.** With `CCCCC(CC)CN` (stereo not given) as the compound, how does the Potency read?
**A.** Its Potency is “inactive”.

**Q.** With `O=C(O)c1ccccc1` as the compound, how does the Potency read?
**A.** Its Potency is “inactive”.

**Q.** With `Nc1ccc(Cl)cc1Cl` as the compound, how does the Potency read?
**A.** Its Potency is “inactive”.

**Q.** Which Potency does the source give for `Cc1ccc([N+](=O)[O-])cc1N` here?
**A.** Its Potency is “inactive”.

**Q.** For `CN(C)C=O`, which Potency is on record?
**A.** Its Potency is “inactive”.

**Q.** With `S=C1NC=NC2N=CNC12` (stereo not given) as the compound, how does the Potency read?
**A.** The Potency was “inactive”.

**Q.** With `C=Cc1ccccc1Cl` as the compound, how does the Potency read?
**A.** Its Potency is “inactive”.

**Q.** With `CCO[Si](CCCN)(OCC)OCC` as the compound, how does the Potency read?
**A.** Its Potency is “inactive”.

**Q.** For `COc1ccc2nc(N)sc2c1`, which Potency is on record?
**A.** Its Potency is “inactive”.

**Q.** With `CCCCCCCCCCCC(=O)O` as the compound, how does the Potency read?
**A.** Its Potency is “inactive”.

**Q.** With `Cc1cccc([N+](=O)[O-])c1C` as the compound, how does the Potency read?
**A.** The Potency was “inactive”.

**Q.** For `O=S(=O)(O)c1ccccc1`, which Potency is on record?
**A.** Its Potency is “inactive”.

**Q.** With `C/C=C\c1ccc(OC)cc1` as the compound, how does the Potency read?
**A.** Its Potency is “inactive”.

**Q.** For `COCC(=O)O`, which Potency is on record?
**A.** Its Potency is “inactive”.

**Q.** With `Cc1ccc([N+](=O)[O-])c(C)c1` as the compound, how does the Potency read?
**A.** Its Potency is “inactive”.

**Q.** With `CCCN(CCC)C(=O)SCC` as the compound, how does the Potency read?
**A.** The Potency was “inactive”.

**Q.** For `CC1(C)CC(N=C=O)CC(C)(CN=C=O)C1` (stereo not given), which Potency is on record?
**A.** Its Potency is “inactive”.

**Q.** With `Clc1cc(Cl)c(Cl)c(Cl)c1Cl` as the compound, how does the Potency read?
**A.** Its Potency is “inactive”.

**Q.** Which Potency does the source give for `CCO` here?
**A.** Its Potency is “inactive”.

**Q.** Which Potency does the source give for `O=C(O)c1ccc(O)cc1O` here?
**A.** Its Potency is “inactive”.
